# Source: PubChem BioAssay AID624330 (Southern Research Specialized Biocontainment Screening …, 2012)
# The whole screen tested about 340,000 compounds, of which about 2,100 (0.62%) were called active.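 Rule for the calls: active = first-screen hits whose inhibition reached a set limit at any dose in the follow-up dose series; inconclusive = inhibition above the set first-screen limit but never retested; inactive = the rest.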 The list is a sample of the results. Entries with a potency or affinity are not part of this list.
# Target: Rac GTPase-activating protein 1 (Homo sapiens) (UniProt Q9H0H5)
# Test: MgcRacGAP GTPase-activating activity inhibitors, confirmation, biochemical, ADP Hunter fluorescence, primary and confirmatory (AID 624330);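 note: fluorescence reports GDP produced by GAP-driven GTP hydrolysis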
# Details: MgcRacGAP-stimulated Rac1 GTP hydrolysis, at 30 µM, stronger effect = higher value, GST-tagged Rac1 F28L mutant substrate
# Sequence of Rac GTPase-activating protein 1 (Homo sapiens) (Q9H0H5 whole entry, looked up): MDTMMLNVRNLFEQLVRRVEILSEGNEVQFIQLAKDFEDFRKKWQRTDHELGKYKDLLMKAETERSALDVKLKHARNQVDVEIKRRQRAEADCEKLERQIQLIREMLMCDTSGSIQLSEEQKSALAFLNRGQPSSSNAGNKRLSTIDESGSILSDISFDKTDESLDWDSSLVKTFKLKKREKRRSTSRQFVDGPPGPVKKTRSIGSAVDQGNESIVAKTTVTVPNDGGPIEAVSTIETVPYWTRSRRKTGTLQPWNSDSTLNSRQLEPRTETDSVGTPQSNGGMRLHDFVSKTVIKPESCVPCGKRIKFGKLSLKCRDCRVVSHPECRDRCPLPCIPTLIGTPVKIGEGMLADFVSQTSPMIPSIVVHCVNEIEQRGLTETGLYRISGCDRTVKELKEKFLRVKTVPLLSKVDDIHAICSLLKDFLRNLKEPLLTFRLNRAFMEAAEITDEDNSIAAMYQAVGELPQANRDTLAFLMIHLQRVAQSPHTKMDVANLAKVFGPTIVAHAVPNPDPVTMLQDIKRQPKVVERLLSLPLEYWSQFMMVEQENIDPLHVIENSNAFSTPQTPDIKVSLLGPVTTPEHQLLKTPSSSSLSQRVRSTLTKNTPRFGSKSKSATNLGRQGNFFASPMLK
row,Compound,inhibition
1,O=C1C=C(NCCc2cc(Br)c(O)c(Br)c2)C(=O)c2ncccc21,9.18% (inactive)
2,COc1ccc(CCN2C(=O)c3cccnc3C2=O)cc1OC,12.5% (inactive)
3,CCOC(=O)C1CCN(C(=O)C2CCN(C(=O)c3ccc([N+](=O)[O-])cc3)CC2)CC1,12% (inactive)
4,CCOC(=O)c1ccc(-n2c(=S)sc3c(=O)[nH]c(C)nc32)cc1,16.1% (inactive)
5,C=CCNC(=O)C(=O)N/N=C/c1cccc(Br)c1,5.98% (inactive)
6,O=C(O)c1ccccc1-c1c2cc(I)c(=O)c(I)c-2oc2c(I)c(O)c(I)cc12,28.3% (inactive)
7,O=c1ccc2c(-c3ccccc3S(=O)(=O)O)c3ccc(O)c(O)c3oc-2c1O,42.2% (inactive)
8,O=C(NCc1ccccc1)c1onc(CS(=O)(=O)c2ccccn2)c1C(=O)NCc1ccccc1,-5.99% (inactive)
9,NC(=O)C(c1ccc(Cl)cc1)c1ccc(Sc2ccc(Cl)cc2)nn1 (centres undefined),11.6% (inactive)
10,Nc1cccc(C(=O)Nc2cccc3ncccc23)c1,-7.17% (inactive)
11,C=CC(=O)N1C/C(=C/c2ccc(Cl)cc2)C(=O)/C(=C\c2ccc(Cl)cc2)C1,13.6% (inactive)
12,O=C(CCC(=O)N1CCOCC1)Nc1ccc(Cl)c(Cl)c1,5.89% (inactive)
13,CCN(CC)CCC(=O)N1c2ccccc2Sc2ccc(Cl)cc21,2.76% (inactive)
14,C=CC(=O)N1C/C(=C/c2ccccc2)C(=O)/C(=C\c2ccccc2)C1,26.6% (inactive)
15,O=C1/C(=C/c2ccccc2)CN(C(=O)CCN2CCOCC2)C/C1=C\c1ccccc1,27.7% (inactive)
16,CCOC(=O)N1C/C(=C\c2ccccc2)C(=O)/C(=C/c2ccccc2)C1,12.1% (inactive)
17,C=CC(=O)N1C/C(=C/c2ccc(F)cc2)C(=O)/C(=C\c2ccc(F)cc2)C1,13.1% (inactive)
18,O=C(/C=C/c1ccc(Cl)c(Cl)c1)N1CCOCC1,-0.69% (inactive)
19,O=C(Nc1ccc(N2CCOCC2)cc1)c1ccc(Cl)c(S(=O)(=O)N2CCCCC2)c1,0.26% (inactive)
20,CC1CC(=O)C2=C(C1)Nc1nc3ccccc3n1C2c1cccnc1 (centres undefined),6.35% (inactive)

row,Compound,inhibition
1,O=C(COc1cccc2cccnc12)Nc1cccc(S(=O)(=O)N2CCCC2)c1,7.88% (inactive)
2,CCCCCCc1ccc(N2C[C@H](Cc3ccccc3)[C@@H](CC(=O)Nc3ccccc3)C2=O)cc1,3.37% (inactive)
3,COc1cc(OC)c(N(C)C(=O)c2cn(C)c(=O)c3cc(OC)c(OC)cc23)cc1Cl,9.25% (inactive)
4,COC(=O)c1ccc(CNC(=O)C2CCC(=O)N(CCN3CCOCC3)C2)cc1 (centres undefined),6.54% (inactive)
5,CCOC(=O)N1CCC(Nc2c([N+](=O)[O-])cc(C(=O)O)cc2[N+](=O)[O-])CC1,9.55% (inactive)
6,Cc1ccc(NC(=O)COC(=O)COc2cccc3c2OC(C)(C)C3)cc1S(=O)(=O)N1CCOCC1,5.48% (inactive)
7,CC1=C(C(=O)N(C)C)CC(CC(=O)NCCN2CCOCC2)C(=O)N1CCC1=CCCCC1 (centres undefined),19.4% (inactive)
8,COc1ccc(OC(=O)N2C/C(=C/c3ccccc3)C(=O)/C(=C\c3ccccc3)C2)cc1,-4.51% (inactive)
9,O=C1/C(=C\c2ccccc2)CCC/C1=C/c1ccccc1,-6.55% (inactive)
10,CCOC(=O)C1(C)C=C(Nc2ccc(C)cc2)C(=O)N1c1ccc(C)cc1 (centres undefined),1.9% (inactive)
11,CCOC(=O)C1(C)C=C(Nc2ccc(NC(C)=O)cc2)C(=O)N1c1ccc(NC(C)=O)cc1 (centres undefined),4.87% (inactive)
12,CC(C)N1C(=O)c2ccccc2C1C(=O)NCCc1ccccc1 (centres undefined),3.65% (inactive)
13,COCC(=O)N(Cc1cc2cccc(C)c2[nH]c1=O)c1ccccc1,2.29% (inactive)
14,CCOc1ccc(OCCC(=O)OCC(=O)c2c(N)n(CC(C)C)c(=O)n(C)c2=O)cc1,15% (inactive)
15,Cc1cc(C)c2c(c1)NC(c1cc3c(cc1Br)OCO3)C1CC=CC21 (centres undefined),-0.13% (inactive)
16,O=C(O)C1Nc2c(Cl)cc(Cl)c(Cl)c2C2C=CCC12 (centres undefined),17.2% (inactive)
17,CC1Cc2cc(S(=O)(=O)N3CCC(C(=O)N(C)Cc4ccccc4)CC3)ccc2N1C(=O)C1CC1 (centres undefined),8.31% (inactive)
18,Fc1ccc(-n2cc(CNCCc3ccncc3)c(-c3ccccc3Cl)n2)cc1,1.7% (inactive)
19,CCOc1ccc(OCC(=O)Nc2cc(Cl)ccc2-n2cncn2)cc1,20.4% (inactive)
20,CCN(C(=O)COC(=O)CCCc1c[nH]c2ccccc12)c1c(N)n(Cc2ccccc2)c(=O)[nH]c1=O,-4.19% (inactive)

row,Compound,inhibition
1,Cc1ccc2oc(=O)c(/C=C(\O)c3ccco3)nc2c1,18.2% (inactive)
2,O=c1oc2ccc(Cl)cc2nc1/C=C(\O)c1cccs1,19.2% (inactive)
3,Cc1ccc2oc(=O)c(/C=C(\O)c3cccs3)nc2c1,15.8% (inactive)
4,O=c1oc2ccc(Cl)cc2nc1/C=C(\O)c1ccco1,25% (inactive)
5,CN(CCO)c1cc(NCCCN2CCC(Cc3ccccc3)CC2)c2nonc2c1[N+](=O)[O-],4.68% (inactive)
6,O=C(Nc1ccncc1)c1ccc(Cl)c(Cl)c1,4.24% (inactive)
7,Cc1ccc(C(=O)Nc2ccncc2)cc1[N+](=O)[O-],10.1% (inactive)
8,Cc1ccc(NC(=O)c2ccc(-n3cccn3)c([N+](=O)[O-])c2)cc1,6.01% (inactive)
9,O=C(Nc1ccc(NC(=O)c2ccc(Cl)cc2Cl)cc1)c1ccc2c(c1)OCO2,5.16% (inactive)
10,COc1ccc(N(C(=O)/C=C/c2ccccc2)C2=CC3CCC(C2)N3C)cc1 (centres undefined),1.64% (inactive)
11,COc1cc2[nH]c(C(=O)N3CCC(Cc4ccccc4)CC3)cc2c(OC)c1OC,4.96% (inactive)
12,Cc1ccc(-n2nc(C)c3c2OC(N)=C(C#N)C3c2ccc(F)cc2)cc1 (centres undefined),6.17% (inactive)
13,Cc1c(C(=O)N/N=C/c2cccs2)nc2ccccn12,4.8% (inactive)
14,CC(C)(C)N1C(=O)c2ccc(C(=O)Nc3cc(C(=O)O)cc(C(=O)O)c3)cc2C1=O,13.1% (inactive)
15,CC(C)(C)N1C(=O)c2ccc(C(=O)Nc3ccc(C(=O)O)cc3)cc2C1=O,1.96% (inactive)
16,CCN1C(=O)c2ccc(C(=O)Nc3c(C)cc(C)cc3C)cc2C1=O,-2.89% (inactive)
17,CC(C)CN1C(=O)c2ccc(C(=O)Nc3ccc(O)cc3C(=O)O)cc2C1=O,15.1% (inactive)
18,Cc1cc(N)ccc1NC(=O)c1ccccc1,6.01% (inactive)
19,Cc1ccc(C(=O)Nc2ccc(O)cc2C(=O)O)cc1,14.9% (inactive)
